Source: PubChem BioAssay (National Center for Advancing Translational Sciences (NCATS))
SW480 rereplic – A quantitative high throughput screen for small molecules that induce DNA re-replication in SW480 colon adenocarcinoma cells; SW480 DNA re-replication, Hoechst DNA content imaging, 48 h; Potency, µM (series often up to 46.1 µM), for inactives: top-dose re-replication activation, usual class: activators; 340,000 compounds, 1.8% hits; AID 624297, 2012; note: potency is the fitted concentration of half-maximal effect; % of control where 0% means no effect; nearly all actives have a fitted effect of over 55% in size
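Per well, 250 cells were exposed to pinned compound for 48 hr. Nuclear DNA was visualised with Hoechst (40 min, 37 C) and total object intensity recorded by fluorescence scanning.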
IL1B secr inh – qHTS for Inhibitors of Inflammasome Signaling: IL-1-beta AlphaLISA Primary Screen; THP-1 LPS/ATP IL-1B secretion, AlphaLISA, 16 h; hits give low values; activity change, % at 57.5 µM; 360,000 compounds, 4.7% hits; AID 743279, 2014; in the data active = activity change below about -50%; inconclusive = mostly about -30% to -49%; note: % is set by controls: 0 for no effect and ±100 for the full control effect
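THP-1 cells pretreated 1 hr with compounds (up to 57.5 uM final), then stimulated with LPS (250 ng/mL final) plus ATP (1.25 mM final); secreted IL-1B measured by AlphaLISA after 16 hr, decreased signal indicating inhibition.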
TDP1 cell noCPT – qHTS for Inhibitors of human tyrosyl-DNA phosphodiesterase 1 (TDP1): qHTS in cells in absence of CPT. DT40 Tdp1-/- hTDP1 cells, no CPT, ATP luminescence, 48 h. AID 686978, 2013. 420,000 compounds, 15% hits. Potency, µM (doses to about 46.2 µM), inactives show top-dose activity change, negative = growth inhibition, most hits filed as inhibitors; note: potency is the fitted concentration of half-maximal effect; % is set by controls: 0 for no effect and ±100 for the full control effect; nearly all actives have a fitted effect of over 55% in size
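Cells were dispensed at 400 per well, compounds added by pin tool, plates incubated ≥48 hr at 37 °C, then CellTiter-Glo added for 30 min at room temperature before luminescence reading. Line: DT40 Tdp1-/- complemented with hTDP1; camptothecin omitted.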
MCF10A rerep – A quantitative high throughput screen for small molecules that induce DNA re-replication in MCF 10a normal breast cells | MCF 10A DNA re-replication, Hoechst nuclear intensity, 48 h | Potency, µM (highest dose often 46.1 µM), inactives show at the highest dose activity, positive = re-replication, hits mostly activators | 350,000 compounds, 2.9% hits; note: potency is the fitted concentration of half-maximal effect; % of control where 0% means no effect; nearly all actives have a fitted effect of over 50% in size
DT40 TDP1 CPT – qHTS for Inhibitors of human tyrosyl-DNA phosphodiesterase 1 (TDP1): qHTS in cells in presence of CPT; chicken DT40 Tdp1-/-;hTDP1 cells + 20 nM CPT, ATP luminescence, 48 h; Potency, µM (top dose mostly 46.2 µM), for inactives: at the top dose activity change, negative = growth inhibition, most hits filed as inhibitors; 420,000 compounds, 12% hits; note: potency is the fitted concentration of half-maximal effect; % is set by controls: 0 for no effect and ±100 for the full control effect; nearly all actives have a fitted effect of over 55% in size
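Cell growth measured by CellTiter-Glo luminescence after a minimum 48 h, 37 C compound exposure with 20 nM CPT in Tdp1-knockout DT40 cells stably expressing hTDP1, seeded 400/well; qHTS titration format.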
Chronic BCR inh – qHTS Assay to Find Inhibitors of Chronic Active B-Cell Receptor Signaling. ABC-DLBCL IkBa-CBG/CBR reporter, luminescence ratio, 4 h. Potency, µM (top dose mostly 46.1 µM), without a hit: top-dose activity change, negative = inhibition, most hits filed as inhibitors. 340,000 compounds, 0.05% hits. AID 493014, 2011; active = well fitted inhibition curve with a large enough effect in the signal ratio, with a control signal flat, not every such curve was filed as active; inconclusive = small, poorly fitted or top-dose-only effect, or effect the other way, or a change in a side signal; the % refers to the signal ratio;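 note: potency is the fitted concentration of half-maximal effect; plate controls were basal doxycycline-induced cells for no effect and cells given 10 µM MG132 for full effect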
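Cell line TMD8 (human ABC DLBCL), stably expressing tet-inducible CBG68-IkBa fusion and CBR; IMDM/0.5% FBS; cpd up to 46 uM; dox induction, 4 h, 37C/5% CO2; dual luminescence; green/red ratio; MG132 control.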
Numbers without * were called inactive; ? = inconclusive; . = no result given; [ ] = dose if it differs, or a comment. A selection: hits, their analogues and other compounds. The true share with any hit is near 19%. Unless noted, calls come from the whole dose curve; as a rule, active = well fitted curve in the direction sought with a large enough effect; inconclusive = small, poorly fitted or top-dose-only effect, or another doubt; inactive = no such curve, though single readings can be large; an effect the other way counts as inactive or inconclusive.

SMILES	SW480 rereplic	IL1B secr inh	TDP1 cell noCPT	MCF10A rerep	DT40 TDP1 CPT	Chronic BCR inh
O=C(c1sc2ccccc2c1Cl)N(Cc1ccco1)C1CCS(=O)(=O)C1 (configuration not stated)	-4%	7	26µM*	0%	?	0%
CCOCCCn1c(=N)c(C(=O)NCC2CCCO2)cc2c(=O)n3cc(C)ccc3nc21 (configuration not stated)	.	.	-15%	.	-3%	.
CC(C)(C)NC(=O)C1C(c2ccccc2)=Nc2ccccc2N1C(=O)c1ccc(C(F)(F)F)cc1 (configuration not stated)	.	20	16µM*	.	?	.
COC(=O)CSc1nc(SC)nc2c1sc1nc(-c3ccco3)c3c(c12)CC(C)(C)OC3	-2%	27	-4%	1%	21%	.
Clc1ccccc1-c1csc(Nc2cccnc2)n1	9%	-60*	-9%	9%	4%	?
Cc1cc(=O)[nH]c(/N=C(\N)Nc2cccc3ccccc23)n1	20%	14	-24%	?	-2%	-7%
c1ccc(OCCOCCN2CCOCC2)cc1	-8%	-15	-5%	1%	-34%	14%
CCN(CC)S(=O)(=O)c1ccc(NC(=O)c2nn(C)c3c2CSc2ccccc2-3)cc1	.	.	18µM*	.	?	.
Cc1ccc(NC(=O)C2CCCN(c3nnc(C)c4c(C)n(-c5ccccc5)nc34)C2)c(Cl)c1 (configuration not stated)	.	.	3.3µM*	.	4.1µM*	.
Cc1cc(C)c2c(=O)n3c(nc2c1)C(C)NC(=O)c1cccnc1-3 (configuration not stated)	.	-15	-7%	.	12%	.
COc1ccc(C(=O)NCC(=O)N2CCN(C(=O)c3ccco3)CC2)cc1[N+](=O)[O-]	4%	3	8%	2%	-12%	1%
COc1ccc(CN2CCN(C(=O)c3ccc(CNS(=O)(=O)c4ccc(C)cc4)cc3)CC2)c(OC)c1OC	-5%	4	13µM*	-5%	13µM*	?
CCS(=O)(=O)Nc1cccc(C2=NN(C(=O)c3ccco3)C(c3ccco3)C2)c1 (configuration not stated)	13µM*	-22	2.6µM*	13µM*	4.6µM*	?
Cc1ncsc1CCOC(=O)C1C2CC3CC(C2)CC1C3 (configuration not stated)	-2%	-10	23µM*	?	?	-2%
Cc1ccccc1-n1c(SCC(=O)NC(N)=O)nc2sc(-c3ccccc3)cc2c1=O	-3%	0	?	?	?	-8%
CCOc1ccc(NC(=O)C2CCC(CNS(=O)(=O)c3ccc(Br)s3)CC2)cc1 (configuration not stated)	.	.	?	.	-21%	.
Cc1ccccc1-c1nnc(CN2CCC(C)CC2)o1	-4%	-3	3%	0%	11%	0%
Cn1cccc1Cc1nnc(SCC(=O)NCc2ccccc2)n1-c1ccc(F)cc1	1%	?	?	11%	16µM*	?
Cc1ccc(S(=O)(=O)N2CCN(C(=O)COC(=O)/C=C/c3cccc([N+](=O)[O-])c3)CC2)c(C)c1	-3%	-9	16µM*	5%	9.2µM*	.
C=CCn1c(C)cc(C(=O)COC(=O)/C=C/c2c(C)nn(C3CCS(=O)(=O)C3)c2Cl)c1C (configuration not stated)	-2%	-28	-25%	21%	?	0%
CCOC(=O)N1CCN(CCC(=O)Nc2cccc(F)c2)CC1	.	.	3%	.	-11%	.
CN1C(=O)C(N=Nc2ccc([N+](=O)[O-])cc2)SC1=S (configuration not stated)	3%	-89*	6.5µM*	?	7.3µM*	.
C=CCn1c(SCC(=O)NCc2ccco2)nnc1-c1ccc2ccccc2n1	-2%	0	18µM*	7%	?	12%
Cc1c(CNC(=O)c2nn3c(c2Cl)NC(c2ccccc2)CC3C(F)(F)F)cnn1C (configuration not stated)	-13%	14	?	-4%	?	2%
Cc1cc(C)cc(NC(=O)C(=O)NCCc2sc(-c3cccc(F)c3)nc2C)c1	.	.	-3%	.	3%	.
SMILES	SW480 rereplic	IL1B secr inh	TDP1 cell noCPT	MCF10A rerep	DT40 TDP1 CPT	Chronic BCR inh
Cc1ccccc1C(=O)N1CCC(c2nc(-c3ccc(S(=O)(=O)N4CCCC4)cc3)no2)CC1	.	.	-14%	.	-9%	.
Cc1sc2ncnc(N3CCN(CCOc4ccc(Cl)cc4)CC3)c2c1C	?	-58*	2.5µM*	18µM*	2.5µM*	-10%
CCC1CCCCN1C(=O)CSc1nc2ccsc2c(=O)n1Cc1ccccc1 (configuration not stated)	16%	-10	9.2µM*	?	21µM*	?
C[C@H]1CN([C@@H](C)CO)C(=O)Cc2cc(NC(=O)CCC(F)(F)F)ccc2O[C@H]1CN(C)Cc1ccc(C(F)(F)F)cc1	1%[9.22 µM]	-69*	?	?	?	0%
CS(=O)(=O)N1CCN(c2ccc(NC(=O)c3ccc([N+](=O)[O-])o3)cc2)CC1	-78%	-97*	7.3µM*	2.1µM*	2.6µM*	-16%
Cc1cc(C)c(S(=O)(=O)N2CCN(CCN3C(=O)c4cccc5cccc(c45)C3=O)CC2)cc1[N+](=O)[O-]	-11%	.	.	-11%	.	-1%
COc1ccccc1CNc1ncnc2ccc(-c3cccnc3)cc12	.	.	21µM*	.	?	.
COc1cc(NC(=O)c2cccs2)c(OC)cc1NC(=O)Cc1ccccc1	-1%	-54*	23µM*	19%	?	12%
COc1ccc(OCc2ccc(-c3nc(C#N)c(N4CCCCC4)o3)o2)cc1	.	.	?	.	1%	.
